Results taken from PubChem BioAssay AID651899 (Broad Institute, 2012).
Results with a measured potency or affinity are listed apart. Calls of active or inactive are those of the source. The rule behind the calls is not given here.

assay: cytotoxicity in HEK293 cells, dose response, cytotoxicity control, cell-based, plate reader, cherry-pick (AID 651899); conditions: series mostly up to 26 µM;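 note: cells exposed to compound for 48 hours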

SMILES	outcome
O=C(COc1ccc2ccc(=O)oc2c1)Nc1cccnc1	inactive
C[C@H](CO)N1C[C@H](C)[C@@H](CN(C)Cc2ccc3c(c2)OCO3)Oc2ccc(NC(=O)Cn3cnnn3)cc2CC1=O	inactive
CCC(CO)[n+]1c(C)cc(/C=C2\Sc3ccccc3N2Cc2ccccc2)cc1C (stereo unspecified)	inactive
O=C(c1cccc(F)c1)N1CC[C@@H]2[C@@H](CO)Nc3ccc(-c4cccc(F)c4)cc3[C@@H]21	inactive
O=C(O)CSc1ncnc2scc(-c3ccc(Br)cc3)c12	inactive
O=C(Nc1cccnc1)c1ccc(N2CCOCC2)c([N+](=O)[O-])c1	inactive
CCNC(=O)[C@@H]1[C@@H](CO)[C@@H]2Cn3c(ccc(-c4cccnc4)c3=O)[C@@H]2N1Cc1ccc2c(c1)OCO2	inactive
Nn1c(SCc2nc3ccccc3[nH]2)nnc1-c1cccnc1	inactive
CN(C(=O)CSc1nc2ccccc2c(=O)n1-c1ccccc1Cl)C1CCS(=O)(=O)C1 (stereo unspecified)	inactive
COc1ccc(C(=O)Nc2cccc(NC(=O)c3cccs3)c2)cc1	inactive
CS(=O)(=O)N1[C@H](C(=O)NCc2ccncc2)[C@@H](CO)[C@@H]2Cn3c(ccc(C4=CCCCC4)c3=O)[C@@H]21	inactive
COc1ccc(-c2cc(NC=O)c3ncc(-c4cccc(C(=O)N(C)C)c4)n3c2)cn1	inactive
COc1ccc(Nc2c(-c3ccc(OC)cc3)nc3cnccn23)cc1	inactive
O=C(N[C@H]1CC[C@@H](CCn2cc(-c3cccnc3)nn2)O[C@H]1CO)c1ccccc1F	inactive
Cc1nc2sc(C(c3ccc(Cl)cc3)N3CCN(c4ccccc4F)CC3)c(O)n2n1 (stereo unspecified)	inactive
CN1c2ccc(-c3cccc(C#N)c3)cc2[C@H]2[C@H](CCN2C(=O)CC2CC2)[C@H]1CO	inactive
CCOc1ccc(CCNC(=O)c2cnc(C)cn2)cc1OCC	inactive
Cc1cccc(-n2c(SCC(=O)N(C)C3CCS(=O)(=O)C3)nc3ccccc3c2=O)c1C (stereo unspecified)	inactive

SMILES	outcome
COC(=O)C1CCN(C(c2ccc(OC)c(OC)c2)c2sc3nc(C)nn3c2O)CC1 (stereo unspecified)	inactive
CC(=O)N1CC[C@@H]2[C@@H](CO)N(C)c3ccc(-c4ccccc4)cc3[C@@H]21	inactive
N#Cc1ccc(-c2ccc3c(c2)[C@@H]2[C@@H](CCN2C(=O)c2ccc(F)cc2)[C@@H](CO)N3)cc1	inactive
CCCc1c(OCCCOc2ccc(OCC(=O)O)cc2)ccc(C(C)=O)c1O	inactive
Cc1cccc(C2c3[nH]c4ccccc4c3CCN2C(=O)CN2CCOC2=O)n1 (stereo unspecified)	inactive
O=C(c1cccc(F)c1)N1CC[C@@H]2[C@H](CO)Nc3ccc(-c4cccc(F)c4)cc3[C@@H]21	inactive
CN1CCN(c2ncnc3c2[nH]c2ccc(F)cc23)CC1	inactive
Cc1cc(/C=C(/C#N)C(=O)Nc2ccccc2)c(C)n1-c1cccnc1	inactive
COc1ccc(NC(=O)c2ccc(Cl)nc2)cc1S(=O)(=O)N1CCOCC1	inactive
CCNC(=O)[C@H]1[C@H](CO)[C@H]2Cn3c(ccc(-c4ccccc4)c3=O)[C@H]2N1C(=O)Cc1cccnc1	inactive
Cc1nn(CCC(=O)O)c2nc(-c3cccnc3)cc(C(F)(F)F)c12	inactive
O=C(CSc1nnc(-c2ccncc2)n1-c1ccc(Cl)cc1)NCc1cccs1	inactive
COc1ccc(C(=O)C2CCCN(C(=O)c3ccc(C(C)=O)s3)C2)c(C)c1 (stereo unspecified)	inactive
C=CCn1c(COc2ccccc2F)nnc1SCCN1C(=O)c2ccccc2C1=O	inactive
Cc1cccc(-c2nnc(SCC#N)n2-c2ccccc2)c1	inactive
C=C(C)CSc1nc(N)c2c3c(sc2n1)CCC3	inactive
CC1=CC2=NC(=O)/C(=C\c3cc(C)n(-c4ccccc4F)c3C)C(=N)N2O1	inactive
O=C(NCc1ccco1)c1ccc(-c2ccc3nccn3c2)cc1	inactive
